Assay outcomes from PubChem BioAssay.
Vc quorum ag: inducers of Vibrio cholerae quorum light production without autoinducers. V. cholerae BH1578 lux reporter, luminescence, 6 h. activation, % at 18.7 µM. 350,000 tested, 0.16% active; in the data active = activation mostly above about 9.7%, no sharp cut-off
GDH-TPI inh: counter-screen for M. tuberculosis FBA inhibitors: GDH-TPI coupled enzymes; GDH-TPI coupled enzyme counterscreen, NADH absorbance; 360,000 tested, 1.2% active; inhibition, % at 4.8 µM; in the data active = inhibition above about 30%;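 also: 0% = DMSO wells and 100% = wells lacking the enzyme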
FBA Mtb inh: Mtb fructose-bisphosphate aldolase inhibition | purified M. tuberculosis FBA, fluorescence read-out | inhibition, % at 1 µM | 360,000 tested, 2.3% active; in the data active = inhibition above about 27%;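 also: 0% = vehicle and 100% = reference inhibitor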
Target sequence (P9WQA3 whole entry, looked up): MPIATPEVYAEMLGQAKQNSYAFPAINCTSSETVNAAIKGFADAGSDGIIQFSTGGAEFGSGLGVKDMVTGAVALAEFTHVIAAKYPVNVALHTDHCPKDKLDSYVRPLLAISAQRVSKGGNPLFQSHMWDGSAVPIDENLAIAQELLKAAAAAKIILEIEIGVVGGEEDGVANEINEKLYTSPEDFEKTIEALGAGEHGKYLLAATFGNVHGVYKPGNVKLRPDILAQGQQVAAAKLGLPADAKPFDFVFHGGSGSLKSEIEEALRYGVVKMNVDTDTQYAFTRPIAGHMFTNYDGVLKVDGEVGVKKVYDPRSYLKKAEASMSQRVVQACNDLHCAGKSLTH
Mtb BioA inh: inhibitors of Mycobacterium tuberculosis BioA enzyme; purified M. tuberculosis BioA enzyme, plate reader; inhibition, % at 9.99 µM; 360,000 tested, 0.096% active; AID 602481; in the data active = inhibition above about 40%
* hit, by the source's call; i = inactive; · = no result given; + = active, no number. An excerpt weighted towards active compounds, which were near 3% of everything screened.

SMILES | Vc quorum ag | GDH-TPI inh | FBA Mtb inh | Mtb BioA inh
C[N+]1=C(/C=C/Nc2ccccc2Cl)C(C)(C)c2ccccc21 | -0.2 | 35.9* | -0.4 | -4.4
CCC(=O)/C=C1\Sc2ccc(OC)cc2N1CC | -0.7 | 31.1* | -0.3 | 0.6
Fc1cccc(/C=N/Nc2ncnc3nc[nH]c23)c1 | -0.3 | 42.2* | -0.3 | 7.4
Cc1c(Cl)c(=O)oc2cc(OCC(=O)N3CCCC(C)C3)ccc12 (configuration not stated) | -2.9 | 17.0 | + | 4.3
COc1cc(/C=C/C(=O)Nc2nc3ccc(S(=O)(=O)N(C)C)cc3s2)cc(OC)c1OC | -0.2 | 47.8* | 25.4 | -1.6
C[C@H](CO)N1C[C@H](C)[C@H](CN(C)C(=O)NC2CCCCC2)Oc2ccc(NS(=O)(=O)c3ccccc3)cc2C1=O | · | · | · | -1.6
C[C@H](CO)N1C[C@H](C)[C@@H](CN(C)Cc2ccc3c(c2)OCO3)Oc2ccc(NC(=O)Nc3ccc(F)cc3)cc2CC1=O | · | · | · | -4.7
COc1cc(OC)cc(-c2c(C#Cc3ccsc3)c3cc(-c4cccc5[nH]cc(C=O)c45)ccc3n2C)c1 | 0.8 | 32.3* | 6.4 | -2.6
CC(=O)Cc1nsc(NC(=O)c2ccc(-c3ccccc3Cl)o2)n1 | 3.7 | 32.7* | 3.9 | -1.6
C[C@H]1CN([C@@H](C)CO)C(=O)c2cc(NC(=O)CCN3CCOCC3)ccc2O[C@H]1CN(C)Cc1ccc(C(=O)Nc2ccccc2N)cc1 | · | · | · | -0.7
COc1cc2c(cc1OC)-c1cc(Nc3ccc4c(c3)OCCO4)nc(=O)n1CC2 | i | 36.4* | 3.0 | 1.5
COc1ccc2[nH]c(C(=O)N/N=C/c3ccc(O)cc3O)cc2c1 | i | 30.9* | 17.6 | -2.2
COC(=O)[C@@H]1CC[C@@](C)(c2ccc(OC)cc2)C1(C)C | -4.0 | -9.2 | 0.0 | -0.4
CC(C)NC(=O)Nc1ccc2c(c1)C(=O)N([C@H](C)CO)C[C@@H](C)[C@H](CN(C)Cc1ccncc1)OCCCC[C@@H](C)O2 | · | · | · | 0.8
Cc1ccc(CNC(=O)Cc2cccs2)cc1 | -0.7 | 12.7 | 2.5 | -0.8
CCCCSc1nc2sc3c(c2c(=O)n1-c1ccccc1)CCN(C)C3 | 1.6 | 21.4 | 3.9 | 0.5
CCCNC(=O)N[C@@H]1CC[C@H](CC(=O)NC2CCCCC2)O[C@H]1CO | · | · | · | -3.0
N#Cc1nc(COc2ccccc2)oc1NCCN1CCOCC1 | -0.3 | -4.5 | 3.2 | 3.0
CC1CCCCC1NC(=O)c1cc2c(=O)n3ccccc3nc2n1C (configuration not stated) | i | 10.4 | 180.2* | 0.9
Cc1ccc(-c2nc(C(=O)NCC3CCCO3)cc3c2[nH]c2ccccc23)cc1 (configuration not stated) | -0.3 | -2.8 | 12.8 | 0.2
Cc1ccc(-n2c(O)c(C=Nc3ccc4c(c3)OCO4)c3ccccc3c2=O)cc1C | 0.5 | 4.7 | 1.8 | ·
CCCN1C[C@H](C)[C@@H](OC)CN(C)C(=O)c2cc(NC(=O)COC)ccc2OC[C@@H]1C | · | · | · | -1.5
CCn1cc(/C=C(\NC(=O)c2ccc(OC)cc2)C(=O)NCCCn2ccnc2)c2ccccc21 | -4.5 | 37.2* | -4.5 | 3.8
CCCn1c(O)c(N=NC(=O)c2ccco2)c2ccccc21 | 0.6 | 32.6* | 5.6 | -1.1
N#CC(C#N)=Cc1c[nH]c(=O)c(C#N)c1Nc1ccccc1 | -0.6 | 16.1 | + | -1.9
SMILES | Vc quorum ag | GDH-TPI inh | FBA Mtb inh | Mtb BioA inh
O=C(NCC1(N2CCCCC2)CCCCC1)c1ccc(NS(=O)(=O)c2ccccc2)cc1 | -0.7 | 4.5 | -0.6 | 0.1
CCCc1nc2ccccc2c(=O)n1/N=C/c1ccc(O)cc1 | -0.4 | 35.0* | -2.4 | -0.8
CC(C)=CCN1CCN(Cc2cccc3nccnc23)CC1CCO (configuration not stated) | i | 31.2* | -1.6 | -0.7
O=c1cc(CN2CCOCC2)c2cc(Cl)c(O)cc2o1 | -0.3 | -0.8 | + | -0.3
O=C(c1ccccc1)c1ccc(C(=O)N2CCN(c3ccc(O)cc3)CC2)cc1 | i | 0.0 | 0.8 | 2.4
O=C(Nc1ccccc1)[C@@H]1[C@@H](CO)[C@@H]2Cn3c(cccc3=O)[C@H]1N2C(=O)c1ccccc1 | · | · | · | -0.5
CN(C)/C=C1\N=C(c2cccs2)OC1=O | -1.0 | 48.6* | -0.8 | 6.0
CC(C)(C)[S@@](=O)N1Cc2cc(C(=O)NCc3ccncc3)nc(-c3cccc(-c4cccc(C#N)c4)c3)c2[C@H]1CCO | · | · | · | 28.2
C[C@H]1CCCCO[C@@H](CN(C)C(=O)CCCN(C)C)[C@@H](C)CN([C@@H](C)CO)C(=O)c2cc(NS(=O)(=O)c3ccc(Cl)cc3)ccc2O1 | · | · | · | 1.0
COc1cc(C#Cc2c(-c3cncn3C)n(C)c3ccc(-c4ccc(OC)c(OC)c4)cc23)cc(OC)c1 | -8.3 | 4.4 | 24.4 | -0.6
CC1=C(C(=O)NC2CCCc3c2cnn3-c2cc(F)cc(F)c2)OCCO1 (configuration not stated) | -0.3 | 1.3 | 1.7 | 1.0
O=c1n(-c2ccccc2)c(=O)n2n1CC(COc1ccccc1)=C1[C@@H](c3ccccc3)OB(O)C[C@@H]12 | · | · | · | 2.3
CCOc1ccc2oc(C(=O)O)c(C)c2c1 | i | 2.5 | 17.6 | -1.2
Cc1ccc(-c2ccc3c(c2)O[C@@H](CN(C)C)[C@H](C)CN([C@@H](C)CO)S3(=O)=O)cc1 | · | · | · | -4.3
CN1/C(=C\C(=O)COC(=O)Cn2nnc(-c3ccccc3)n2)C(C)(C)c2ccccc21 | -0.7 | 33.6* | 1.2 | -1.9
CN(C)S(=O)(=O)n1cc(/C=C(\NC(=O)c2ccccc2F)C(=O)N2CCOCC2)c2ccccc21 | -0.7 | 14.7 | 1.4 | -3.3
CCOC(=O)c1cc2c(=O)n3cccc(C)c3nc2n(CCOC)c1=NC(C)=O | 1.2 | 1.5 | + | 1.3
COc1cc(C=C2C(=O)NC(=O)NC2=O)ccc1O | i | 32.0* | 1.1 | -2.5
CCN(CCCCN1C(=O)c2ccccc2C1=O)c1ccc2c(c1)C(=O)N(C)C2=O | i | 43.4* | 1.5 | ·
CCOC(=O)c1ccc(Nc2ncnc3ccccc23)cc1 | i | 57.3* | 1.7 | 2.2
CCOC(=O)c1cnc2nc(C)[nH]n2c1=O | -1.0 | 0.0 | 4.0 | 0.5
O=C1c2ccccc2NC(c2ccc([N+](=O)[O-])cc2)N1O (configuration not stated) | -0.6 | 8.0 | -0.5 | 2.7
CN(C)/C=C1\N=C(c2ccc(Cl)cc2Cl)OC1=O | i | 20.4 | -2.4 | -0.2
CCCc1cc(=O)oc2cc(C)cc(OCC(=O)Nc3ccccn3)c12 | i | 3.5 | 22.8 | -0.5
Cc1nn(-c2ccccc2)c(Cl)c1/C=C(/CC(=O)O)c1nc2ccccc2s1 | · | 24.7 | -0.7 | ·
SMILES | Vc quorum ag | GDH-TPI inh | FBA Mtb inh | Mtb BioA inh
Cc1ccc(OCC(=O)N/N=C\c2c(C)n(C)c3ccccc23)c([N+](=O)[O-])c1 | -7.1 | 31.5* | 1.6 | 0.5
O=C(COC(=O)/C=C/c1ccc(Cl)cc1)NC1CC1 | 0.4 | 8.9 | -0.6 | -1.7
Cc1ccc2nc(-c3ccc(N)cc3)sc2c1 | 0.4 | 25.0 | + | 3.5
Cc1ccc(S(=O)(=O)N(C)C[C@H]2Oc3ccc(NC(=O)Cc4ccccc4)cc3CC(=O)N([C@@H](C)CO)C[C@@H]2C)cc1 | · | · | · | -0.4
C[C@H](CO)N1C[C@H](C)[C@H](CN(C)S(=O)(=O)c2ccccc2)Oc2ncc(-c3ccc(F)cc3)cc2C1=O | · | · | · | 5.9
CN(C)C(=O)C[C@@H]1CC[C@@H](NS(=O)(=O)c2ccccc2)[C@@H](CO)O1 | · | · | · | 2.0
O=C(Nc1ccc(S(=O)(=O)N2CCCCC2)cc1)c1ccc(CN2CCc3ccccc3C2)cc1 | 16.7* | 7.9 | 0.2 | 5.8
